The values below come from PubChem BioAssay (NCATS).

In assay [1] the target is alpha-glucosidase (Oryza sativa, rice) (UniProt Q653V4). Put plainly: Counterscreen for Glucocerebrosidase Inhibitors: qHTS Assay for Rice alpha-Glucosidase at pH 5.0 (AID 997). In a few lines: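 Rice alpha-glucosidase (4 nM final) with 400 uM 4-methylumbelliferyl-alpha-D-glucopyranoside in citrate buffer pH 5.0, 20 min at room temperature, stopped at pH 10; fluorescence 365/440 nm, compounds 0.7 nM–77 uM, AC50 from Hill fits.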

Assay [2] can be described thus: Validation of Assay for Modulators of Lamin A Splicing (AID 1459; active means well fitted curve in the direction sought with a large enough effect in the signal ratio; the % refers to the signal ratio;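 further: cells exposed to compound for two days before reading; ratio rise marks activators and ratio drop marks inhibitors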). In a few lines:
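Splicing correction read as GFP (500-530 nm) over DsRed2 (575-640 nm) object intensity after 48 h compound exposure of reporter HeLa S3 clones (600 cells/well, 2% FBS medium); ancitabine and cycloheximide titrations, 0.5% DMSO as vehicle.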

The target of assay [3] is DNA repair nuclease/redox regulator APEX1 (Homo sapiens) (UniProt P27695). The assay is described as follows: qHTS Validation Assay for Inhibitors of the Human Apurinic/apyrimidinic Endonuclease 1 (APE1) (AID 1705; further: potency means the concentration at half of the fitted maximal effect). In short, it runs like this: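 Activity read as rising fluorescence (598 nm emission, 525 nm excitation) from incision of a TAMRA/BHQ-2 duplex carrying a THF abasic site (50 nM). Compound and enzyme sat 15 min at RT before substrate start; signal change between first and third 60-s reads.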
DNA repair nuclease/redox regulator APEX1 (Homo sapiens), sequence (P27695 whole entry, looked up): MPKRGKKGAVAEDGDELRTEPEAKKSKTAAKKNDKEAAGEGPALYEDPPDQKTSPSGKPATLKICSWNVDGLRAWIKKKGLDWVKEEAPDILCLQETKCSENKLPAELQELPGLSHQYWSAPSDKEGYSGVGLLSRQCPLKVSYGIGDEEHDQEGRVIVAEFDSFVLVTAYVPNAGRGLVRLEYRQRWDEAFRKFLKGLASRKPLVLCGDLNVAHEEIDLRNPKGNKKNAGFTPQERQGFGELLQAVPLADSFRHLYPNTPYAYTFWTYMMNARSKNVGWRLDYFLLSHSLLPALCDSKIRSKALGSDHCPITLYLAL

Assay [4] in a line: Counterscreen for APE1 Inhibitors: Fluorescent Dye Displacement Validation Assay (AID 1707). In a few lines: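 Thiazole Orange (250 nM) bound to 50 nM TAMRA-labelled dsDNA with tetrahydrofuran abasic site; displacement by DNA-binding compounds lowers fluorescence. Buffer 50 mM Tris-HCl pH 7.5, 50 mM NaCl, 2 mM MgCl2, 0.01% Tween-20; endpoint read at 480/540 nm.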
A general note: Counterscreens check selectivity or assay interference.

Assay [5] addresses Endonuclease 4 (Escherichia coli (strain K12)) (UniProt P0A6C1). The assay is described as follows: Counterscreen for APE1 Inhibitors: qHTS Validation Assay for Inhibitors of Endonuclease IV (AID 1708). In a few lines: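 Enzymatic AP-site incision assay using a double-stranded THF substrate labelled with TAMRA and BHQ-2; released fluorescence signals activity. Enzyme 2 nM, substrate 50 nM, 15 min compound preincubation.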

Assay [6] is described as follows: qHTS for differential inhibitors of proliferation of Plasmodium falciparum line 7G8 (AID 1815).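 Further: parasite growth measured after three days of incubation.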 Further: potency means the concentration at half of the fitted maximal effect. A general note: qHTS replaces the single test concentration by a dilution series.
The nature of assay [7]: qHTS for differential inhibitors of proliferation of Plasmodium falciparum line GB4 (AID 1816).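 Further: parasite growth measured after 72 h incubation.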 Further: potency means the concentration at half of the fitted maximal effect. To be noted: Potency: Plasmodium falciparum GB4 proliferation inhibition.
A short description of assay [8]: qHTS for differential inhibitors of proliferation of Plasmodium falciparum line D10 (AID 1877).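 Further: parasites grown with compound for 72 h before DNA staining.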 Further: potency means the concentration at half of the fitted maximal effect.
A short description of assay [9]: qHTS for differential inhibitors of proliferation of Plasmodium falciparum line W2 (AID 1883).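 Further: parasites grown with compound for 72 h before lysis and staining.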 Further: potency means the concentration at half of the fitted maximal effect. The settings on record: Potency: Plasmodium falciparum W2 proliferation inhibition.
Assay [10] is described as follows: qHTS for differential inhibitors of proliferation of Plasmodium falciparum line HB3 (AID 1886).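 Further: parasites grown with compound for 72 h before SYBR Green readout.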 Further: potency means the concentration at half of the fitted maximal effect. To be noted: Potency: Plasmodium falciparum HB3 proliferation inhibition.
Assay [11] is described as follows: qHTS for differential inhibitors of proliferation of Plasmodium falciparum line Dd2 (AID 1882). Further: nearly all actives have a fitted effect of over 65% in size. Further: potency means the concentration at half of the fitted maximal effect. The settings on record: Potency: Plasmodium falciparum Dd2 proliferation inhibition. In short, it runs like this: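 SYBR Green I DNA fluorescence read-out, ex 485/em 535 nm. Signals were normalized to 0.29 uM artemisinin and DMSO wells, then corrected using vehicle-only plates flanking each stack. Parasite growth ran 72 h in erythrocytes before lysis.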

The target of assay [12] is Ferritin light chain (Equus caballus) (UniProt P02791). Put plainly: qHTS Validation Assay for Identification of Novel General Anesthetics (AID 2323). Further: series mostly up to about 77 µM. In a few lines:
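Competitive displacement of the profluorescent anesthetic 1-AMA (50% saturated, PBS) from 10 uM apoferritin, 10 min, room temperature. Activity is normalized 380/535 nm fluorescence; concentration-response fitted with a four-parameter Hill equation.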

The target of assay [13] is ATP-dependent DNA helicase Q1 (Homo sapiens) (UniProt P46063). Put plainly: qHTS Validation Assay for Inhibitors of RecQ-Like Dna Helicase 1 (RECQ1) (AID 2353). In short, it runs like this:
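50 nM RECQ1T1 preincubated 15 min with compound in Tris pH 8.0 buffer with MgCl2, DTT, Tween-20 and 2.5 ug/ml poly(dI-dC); started with 200 nM TAMRA/BHQ-2 forked duplex and 2 mM ATP. Unwinding read as fluorescence (525/598 nm), two reads 2 h apart.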

The nature of assay [14]: qHTS for differential inhibitors of proliferation of Plasmodium falciparum line 3D7 (AID 1876). Further: potency means the concentration at half of the fitted maximal effect.
Assay [15] can be described thus: qHTS Assay for Modulators of Human Peripheral Myelin Protein 22 (PMP22) Expression/Activity (AID 1967; active means well fitted curve in the direction sought with a large enough effect in the signal ratio; the % refers to the signal ratio). In a few lines: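 Readout is the corrected green/red luminescence ratio after 24 h compound exposure, normalised to untreated cells (0%). Engineered MSC80 mouse Schwann cells express green luciferase from the mouse Pmp22 promoter and red luciferase from EF-alpha as internal control.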

The target in assay [16] is RecQ-like DNA helicase BLM (Homo sapiens) (UniProt P54132). Put plainly: qHTS Validation Assay for Inhibitors of Bloom's syndrome helicase (BLM) (AID 2364). In a few lines: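 Forked 20-bp duplex substrate (200 nM, TAMRA/BHQ-2) plus 2 mM ATP added after 15 min compound preincubation with 50 nM enzyme, pH 8.0, poly(dI-dC) 2.5 ug/ml. Strand separation followed by fluorescence (525/598 nm) over 2 h, normalized to enzyme-free and DMSO controls.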
RecQ-like DNA helicase BLM (Homo sapiens), sequence (P54132 whole entry, looked up): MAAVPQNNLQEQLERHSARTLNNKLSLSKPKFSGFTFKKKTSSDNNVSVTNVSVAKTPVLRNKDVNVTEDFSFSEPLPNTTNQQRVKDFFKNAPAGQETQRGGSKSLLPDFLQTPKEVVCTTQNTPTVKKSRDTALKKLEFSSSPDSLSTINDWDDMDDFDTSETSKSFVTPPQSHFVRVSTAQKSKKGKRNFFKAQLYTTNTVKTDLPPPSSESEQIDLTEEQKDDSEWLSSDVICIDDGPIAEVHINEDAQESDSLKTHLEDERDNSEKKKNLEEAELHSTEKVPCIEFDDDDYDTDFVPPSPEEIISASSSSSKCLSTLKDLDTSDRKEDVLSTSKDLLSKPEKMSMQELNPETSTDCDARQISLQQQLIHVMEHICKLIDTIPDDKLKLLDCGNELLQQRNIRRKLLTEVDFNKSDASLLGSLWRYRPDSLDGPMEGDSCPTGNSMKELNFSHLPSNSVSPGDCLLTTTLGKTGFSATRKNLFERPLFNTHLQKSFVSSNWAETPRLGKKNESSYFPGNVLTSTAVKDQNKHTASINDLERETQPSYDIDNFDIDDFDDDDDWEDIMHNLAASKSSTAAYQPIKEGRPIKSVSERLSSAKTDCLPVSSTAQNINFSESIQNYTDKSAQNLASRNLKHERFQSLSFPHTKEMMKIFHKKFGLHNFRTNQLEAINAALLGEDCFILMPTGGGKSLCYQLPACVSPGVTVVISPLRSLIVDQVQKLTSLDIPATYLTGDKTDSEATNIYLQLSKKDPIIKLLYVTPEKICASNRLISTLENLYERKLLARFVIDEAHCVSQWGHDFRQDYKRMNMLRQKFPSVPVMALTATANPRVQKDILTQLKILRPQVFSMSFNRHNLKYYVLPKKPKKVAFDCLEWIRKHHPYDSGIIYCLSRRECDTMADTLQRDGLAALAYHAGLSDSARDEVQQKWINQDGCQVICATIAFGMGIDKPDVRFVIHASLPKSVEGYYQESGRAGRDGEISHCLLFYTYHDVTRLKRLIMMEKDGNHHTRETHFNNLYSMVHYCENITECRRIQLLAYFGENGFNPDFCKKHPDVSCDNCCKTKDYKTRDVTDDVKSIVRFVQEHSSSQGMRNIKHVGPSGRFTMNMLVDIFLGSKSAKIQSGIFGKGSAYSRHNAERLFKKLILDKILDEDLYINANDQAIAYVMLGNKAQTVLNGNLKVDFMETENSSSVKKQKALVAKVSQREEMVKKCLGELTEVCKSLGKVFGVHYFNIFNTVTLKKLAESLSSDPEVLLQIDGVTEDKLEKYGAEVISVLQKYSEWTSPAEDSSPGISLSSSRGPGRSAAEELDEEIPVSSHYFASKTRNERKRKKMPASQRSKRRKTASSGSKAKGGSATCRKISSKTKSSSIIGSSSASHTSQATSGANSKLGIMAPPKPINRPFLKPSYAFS

Assay [17] in a line: Cell Viability - LYMP1-002 - Assay at 40 hr (AID 994). Further: nearly all actives have a fitted effect of over 60% in size. In short, it runs like this: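 Human lymphoblastoid cells, 2500/well in complete medium, were preincubated 5 hr at 37 C, then exposed to compounds for 40 hr at 37 C. Intracellular ATP was read by CellTiter-Glo luminescence after 30 min at room temperature; AC50 from Hill-equation fits.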

Results filed as inconclusive are left out. Activity calls are given as the source filed them. Unless noted, the call rests on the fitted dose curve; in most records, active means well fitted curve in the direction sought with a large enough effect; inconclusive means small, poorly fitted or top-dose-only effect, or another doubt; inactive means no such curve, though single readings can be large; an effect the other way counts as inactive or inconclusive.

ATP-dependent DNA helicase Q1 (Homo sapiens), sequence (P46063 whole entry, looked up): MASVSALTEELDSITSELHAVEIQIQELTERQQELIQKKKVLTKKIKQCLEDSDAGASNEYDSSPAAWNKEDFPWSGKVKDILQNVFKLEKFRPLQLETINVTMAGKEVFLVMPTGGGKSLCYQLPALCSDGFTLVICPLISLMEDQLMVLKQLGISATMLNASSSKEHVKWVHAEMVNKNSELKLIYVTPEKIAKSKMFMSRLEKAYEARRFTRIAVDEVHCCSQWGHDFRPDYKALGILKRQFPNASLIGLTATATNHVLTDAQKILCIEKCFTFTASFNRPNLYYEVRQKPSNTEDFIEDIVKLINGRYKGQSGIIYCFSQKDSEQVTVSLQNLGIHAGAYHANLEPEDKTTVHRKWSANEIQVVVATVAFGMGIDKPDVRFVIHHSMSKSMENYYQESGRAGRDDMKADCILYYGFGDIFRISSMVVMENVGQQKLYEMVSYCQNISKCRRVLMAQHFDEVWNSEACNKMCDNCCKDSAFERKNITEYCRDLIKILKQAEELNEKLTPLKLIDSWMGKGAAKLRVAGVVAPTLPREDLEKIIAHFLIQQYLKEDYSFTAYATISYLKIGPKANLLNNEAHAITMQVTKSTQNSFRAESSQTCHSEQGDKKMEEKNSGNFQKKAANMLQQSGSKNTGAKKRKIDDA
Ferritin light chain (Equus caballus), sequence (P02791 2-175 limits assumed): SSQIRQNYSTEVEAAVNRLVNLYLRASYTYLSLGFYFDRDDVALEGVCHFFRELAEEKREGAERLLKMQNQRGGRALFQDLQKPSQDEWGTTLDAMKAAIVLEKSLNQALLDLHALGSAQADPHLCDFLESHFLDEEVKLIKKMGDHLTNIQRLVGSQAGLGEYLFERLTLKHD

For `CCCOC(=O)c1c(-c2ccccc2)nc(CC)c(C(=O)SCC)c1CCC`, the compound was classed as inactive in [1] and in assay [2]. In addition, the Potency entry in assay [3], in assay [4] and in assay [5] was “inactive” each time. Also, the Potency in [6] is 12.6 µM (active); in [7], 11.2 µM (active); in [8], 12.6 µM (active); in assay [9] it was 10 µM (active); in assay [10], 17.8 µM (active).
On to `CN1CCC2(CCN3CCc4c(oc5ccccc45)C3C2)N(C)C1=O` (stereo not drawn), for which, in assay [2], the outcome was inactive. In addition, the Potency result in [3], in [4], in assay [7], in assay [8], in assay [11] and in [12] was “inactive” throughout. In addition, in assay [13], the Potency entry was “inactive”.
In the case of `O=C(O)c1cc(=O)cc(C(=O)O)[nH]1`, the compound was classed as inactive in assay [1], in assay [2] and in assay [15]. Further, the Potency result in assay [3], in [4], in assay [6], in assay [7], in [14] and in assay [8] was “inactive” throughout. Besides, the Potency result in assay [11], in assay [9], in [10], in assay [12] and in [13] was “inactive” in each case.
Take `O=C1NC(=O)c2cc(Nc3ccccc3)c(Nc3ccccc3)cc21`: the result in [1] and in assay [2] was inactive. For the same compound, the Potency entry in assay [3], in assay [4], in assay [12] and in assay [13] was “inactive” throughout. Further, the Potency in assay [6] was 8.91 µM (active); in assay [7], 10 µM (active); in assay [14] it was 12.6 µM (active); in assay [9], 10 µM (active); in assay [10], 8.91 µM (active).
For `CC1C(=O)N(C)C(=O)c2nc[nH]c21` (stereo not drawn), the call in assay [2] and in assay [15] was inactive. Moreover, the Potency entry in [3], in assay [4], in [6], in [7], in assay [14] and in assay [8] was “inactive” in each case. Further, the Potency result in assay [11], in assay [9] and in assay [10] was “inactive” throughout.
For the compound `CCCN(CCc1ccccc1)C1CCc2c(O)cccc2C1` (stereo not drawn), the result in assay [2] was inactive. The Potency entry in [3], in assay [4], in [13] and in assay [16] was “inactive” in each case. In addition, the Potency in assay [6] was 1.12 µM (active); in assay [7], 0.891 µM (active); in assay [14], 3.16 µM (active); in [8], 5.01 µM (active); in assay [11], 2 µM (active); in assay [9] it was 1 µM (active). In [10], the Potency was 2.51 µM (active).
Turning to `O=[N+]([O-])c1cccc2c(Br)[nH]nc12`, the result in assay [1], in assay [2] and in assay [15] was inactive. Moreover, the Potency entry in assay [3], in [4], in assay [6], in [14], in assay [8] and in assay [11] was “inactive” throughout. Also, the Potency entry in assay [9], in assay [10], in [12] and in assay [13] was “inactive” each time.
Take `Nn1nnc2ccccc21`: the call in assay [1], in assay [2] and in assay [15] was inactive. Further, the Potency result in assay [3], in assay [4], in [5], in [11], in [13] and in [16] was “inactive” each time. Besides, the Potency in [6] was 12.6 µM (active); in [8] it was 12.6 µM (active); in [9], 17.8 µM (active).
As to `NCC(O)c1ccc(O)c(O)c1` (stereo not drawn), the call in assay [2] was inactive. The Potency entry in [3], in assay [4], in [5], in assay [11], in [12] and in assay [13] was “inactive” each time. Moreover, the Potency in assay [9] is 11.2 µM (active).
Turning to `CCCCCCCCCC[Si](C)(C)CCC(=O)NC(Cc1ccc(C)cc1)c1ccccc1` (stereo not drawn), in [2], the outcome was inactive. The Potency result in assay [3], in assay [4], in assay [5] and in [13] was “inactive” throughout.
As to `O[Si](CCCN1CCCCC1)(c1ccc(F)cc1)C1CCCCC1` (stereo not drawn), the outcome in [2] was inactive. In addition, the Potency entry in assay [3], in assay [4] and in [13] was “inactive” throughout. In addition, the Potency in assay [6] was 0.0708 µM (active); in assay [7] it was 0.0398 µM (active); in assay [14], 0.0794 µM (active); in [8] it was 0.0282 µM (active); in assay [11], 0.141 µM (active); in assay [9], 0.0631 µM (active). In [10], the Potency is 0.0708 µM (active).
As to `C=CC1(C)CC(=O)C2(O)C(C)(O1)C(OC(C)=O)C(O)C1C(C)(C)CCC(O)C12C` (stereo not drawn), the compound was classed as inactive in assay [2]. The Potency result in [3], in assay [4], in assay [5], in assay [7], in assay [14] and in assay [8] was “inactive” throughout. Besides, the Potency result in assay [11], in assay [12] and in [13] was “inactive” throughout.
As to `O=c1cc(O)cc(/C=C/c2ccc(O)c(O)c2)o1`, the compound was called inactive in [2]. For the same compound, the Potency in assay [3] is 0.794 µM (active); in assay [6], 8.91 µM (active); in assay [7], 12.6 µM (active); in [8] it was 11.2 µM (active); in assay [9], 11.2 µM (active); in assay [10], 11.2 µM (active). The Potency entry in assay [4], in assay [5], in assay [11] and in assay [12] was “inactive” throughout.
As for `CC(=O)C(C)=O`, the call in assay [17], in [1], in assay [2] and in [15] was inactive. Further, the Potency result in assay [3], in assay [4], in assay [6], in [7], in assay [14] and in assay [8] was “inactive” in each case. Also, the Potency result in assay [11], in assay [9], in assay [10], in assay [13] and in assay [16] was “inactive” throughout.
Regarding `CCCCS(=N)(=O)CC[C@H](N)C(=O)O` (stereo partly drawn), in assay [2], the compound was classed as inactive. In addition, the Potency result in assay [3], in assay [4], in assay [5], in assay [8], in assay [11] and in assay [10] was “inactive” throughout. For the same compound, the Potency result in assay [12] and in assay [13] was “inactive” in each case. The Potency was 12.6 µM (active) in [6], 11.2 µM (active) in assay [7] and 8.91 µM (active) in [9].
